The list shows a part of the results. Active and inactive are the calls of the source.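 The calls were made as follows, unless noted: active = mean inhibition above about 50% in the one-dose retest (limit read from the data); inactive = the rest.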
Columns and labels:
[1] = molecular target: Sentrin-specific protease 8 (Homo sapiens) (UniProt Q96LD8); assay: human SENP8 peptidase blockers, hit retest – biochemical, luminescence, single concentration, confirmation (AID 488912;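 active = mean inhibition across replicates above about 50%, limit read from the data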); settings: Recombinant SENP8, Z-RLRGG-aminoluciferin luminescence, 60 min; at 12.5 µM; stronger effect = higher value
Sequence of Sentrin-specific protease 8 (Homo sapiens) (Q96LD8 whole entry, looked up, the tested form may be a part): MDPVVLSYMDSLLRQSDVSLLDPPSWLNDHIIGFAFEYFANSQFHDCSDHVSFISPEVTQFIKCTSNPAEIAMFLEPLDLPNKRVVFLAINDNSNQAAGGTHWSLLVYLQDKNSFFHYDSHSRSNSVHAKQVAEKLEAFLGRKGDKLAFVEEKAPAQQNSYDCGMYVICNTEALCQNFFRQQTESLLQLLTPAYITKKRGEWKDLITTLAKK

[2] = molecular target: Sentrin-specific protease 6 (Homo sapiens) (UniProt Q9GZR1); assay: inhibition of human SENP6 catalytic domain – biochemical, luminescence, single concentration, confirmation (AID 488915); settings: recombinant SENP6, Z-RLRGG-aminoluciferin luminescence; at 12.5 µM; stronger effect = higher value
Sequence of Sentrin-specific protease 6 (Homo sapiens) (Q9GZR1 628-1112 limits assumed): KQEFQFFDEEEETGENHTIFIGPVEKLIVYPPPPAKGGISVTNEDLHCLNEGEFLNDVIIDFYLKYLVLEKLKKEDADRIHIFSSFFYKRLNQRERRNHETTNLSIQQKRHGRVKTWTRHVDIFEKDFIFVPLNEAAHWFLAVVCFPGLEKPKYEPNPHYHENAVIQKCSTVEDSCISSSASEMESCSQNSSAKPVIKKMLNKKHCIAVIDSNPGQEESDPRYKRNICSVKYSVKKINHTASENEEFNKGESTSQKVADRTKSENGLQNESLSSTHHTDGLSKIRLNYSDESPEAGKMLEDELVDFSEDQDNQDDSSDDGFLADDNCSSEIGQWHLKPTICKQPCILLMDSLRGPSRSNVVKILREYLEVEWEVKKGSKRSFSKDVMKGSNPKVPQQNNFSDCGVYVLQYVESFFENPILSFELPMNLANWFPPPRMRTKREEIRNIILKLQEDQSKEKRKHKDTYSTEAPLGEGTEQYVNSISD

[3] = molecular target: Sentrin-specific protease 7 (Homo sapiens) (UniProt Q9BQF6); assay: human SENP7 peptidase blockers, hit retest – biochemical, luminescence, single concentration, confirmation (AID 488917); settings: recombinant SENP7, Z-RLRGG-aminoluciferin luminescence, 40 min; at 12.5 µM; stronger effect = higher value
Sequence of Sentrin-specific protease 7 (Homo sapiens) (Q9BQF6 706-1050 limits assumed): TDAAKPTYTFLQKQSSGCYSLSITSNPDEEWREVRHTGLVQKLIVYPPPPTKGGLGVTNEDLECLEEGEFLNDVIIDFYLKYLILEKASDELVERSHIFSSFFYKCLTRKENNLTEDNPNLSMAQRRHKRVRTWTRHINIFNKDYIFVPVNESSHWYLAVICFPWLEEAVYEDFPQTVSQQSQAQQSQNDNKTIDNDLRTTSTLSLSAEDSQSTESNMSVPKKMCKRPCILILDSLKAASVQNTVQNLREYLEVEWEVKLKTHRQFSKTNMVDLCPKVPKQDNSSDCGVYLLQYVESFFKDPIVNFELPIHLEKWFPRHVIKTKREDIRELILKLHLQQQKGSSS

[4] = molecular target: Caspase-3 (Homo sapiens) (UniProt P42574); assay: human caspase-3 activity blockade, out-of-family – biochemical, single concentration, selectivity assay for SENP inhibitor project, confirmation (AID 488918;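 active = mean inhibition above about 50%, limit read from the data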;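 also: plate controls were enzyme with DMSO for no effect and wells without caspase-3 for full effect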); settings: purified caspase-3, Z-DEVD-aminoluciferin luminescence, 60 min; at 12.5 µM; stronger effect = higher value
Sequence of Caspase-3 (Homo sapiens) (P42574 28-227 limits assumed): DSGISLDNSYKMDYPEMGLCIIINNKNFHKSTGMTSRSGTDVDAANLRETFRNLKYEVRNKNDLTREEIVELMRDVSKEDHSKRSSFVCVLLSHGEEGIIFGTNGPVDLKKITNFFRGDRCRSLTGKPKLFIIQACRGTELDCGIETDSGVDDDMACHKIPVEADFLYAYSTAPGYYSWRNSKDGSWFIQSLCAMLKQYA

[5] = Ultra-Glo luciferase signal interference – biochemical, single concentration, SENP8 reaction pre-completed, artefact control for SENP inhibitor project, confirmation (AID 488919;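 active = mean inhibition above about 50% when retested at one dose, limit read from the data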;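 also: plate controls were DMSO wells with completed reaction for no effect and substrate without enzyme for full effect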); settings: Pre-incubated SENP8/Z-RLRGG-aminoluciferin, luciferase luminescence interference; at 12.5 µM; stronger effect = higher value
[6] = inhibition of PEG-3 promoter luciferase signal – cell-based, HeLa, luciferase reporter, single concentration, confirmation (AID 602417;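 active = at 20 µM dose, 40% or more inhibition averaged across four replicates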); settings: HeLa PEG-Prom luciferase reporter, luminescence, overnight; at 20 µM; stronger effect = higher value
[7] = molecular target: PEG-3 (UniProt Q6IN02); assay: inhibition of PEG-3 promoter-driven reporter – cell-based, HeLa, luciferase, CREF/GAPDH counter-screen panel, dose response (AID 624167); settings: CREF/GAPDH counter-screens; HeLa PEG-Prom luciferase reporter, overnight, run 1, dose range 1, at 100 µM (top of the series) unless noted
Sequence of PEG-3 (Q6IN02 whole entry, looked up): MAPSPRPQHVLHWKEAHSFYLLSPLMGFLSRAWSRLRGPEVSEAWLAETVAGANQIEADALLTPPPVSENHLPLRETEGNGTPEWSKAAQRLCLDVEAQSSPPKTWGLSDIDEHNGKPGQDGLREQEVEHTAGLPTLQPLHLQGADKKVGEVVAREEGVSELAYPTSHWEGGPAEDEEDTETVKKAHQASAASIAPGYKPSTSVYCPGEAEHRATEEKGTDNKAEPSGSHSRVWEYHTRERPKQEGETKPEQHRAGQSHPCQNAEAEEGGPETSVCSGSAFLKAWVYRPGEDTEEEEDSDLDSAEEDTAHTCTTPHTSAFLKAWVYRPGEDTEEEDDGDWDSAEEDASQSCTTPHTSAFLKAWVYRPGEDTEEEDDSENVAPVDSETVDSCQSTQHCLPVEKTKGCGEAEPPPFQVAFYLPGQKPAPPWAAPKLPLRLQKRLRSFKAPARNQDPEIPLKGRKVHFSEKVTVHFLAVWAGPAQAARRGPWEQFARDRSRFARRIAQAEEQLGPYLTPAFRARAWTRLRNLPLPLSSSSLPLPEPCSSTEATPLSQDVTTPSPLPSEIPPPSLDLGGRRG

[8] = molecular target: PEG-3 (UniProt Q6IN02); assay: as above; settings: CREF/GAPDH counter-screens; HeLa PEG-Prom luciferase reporter, overnight, run 2, dose range 1, at 100 µM (top of the series) unless noted
[9] = test system: Rat fibroblasts (CREF); assay: as above; settings: CREF/GAPDH counter-screens; run 1, dose range 1, at 100 µM (top of the series)
[10] = test system: Rat fibroblasts (CREF); assay: as above; settings: CREF/GAPDH counter-screens; run 2, dose range 1, at 100 µM (top of the series)
[11] = molecular target: Tumor necrosis factor receptor superfamily member 10B (Homo sapiens) (UniProt O14763); assay: viability loss of caspase-8 NB7 cells with TRAIL – with/without TRAIL, luminescence panel, confirmation (AID 651596; in the data active = activity above about 50%); settings: NB7 neuroblastoma + caspase-8, TRAIL sensitization, NB7 Caspase-8, with TRAIL, mean of runs, at 10 µM, stronger effect = higher value
Sequence of Tumor necrosis factor receptor superfamily member 10B (Homo sapiens) (O14763 whole entry, looked up): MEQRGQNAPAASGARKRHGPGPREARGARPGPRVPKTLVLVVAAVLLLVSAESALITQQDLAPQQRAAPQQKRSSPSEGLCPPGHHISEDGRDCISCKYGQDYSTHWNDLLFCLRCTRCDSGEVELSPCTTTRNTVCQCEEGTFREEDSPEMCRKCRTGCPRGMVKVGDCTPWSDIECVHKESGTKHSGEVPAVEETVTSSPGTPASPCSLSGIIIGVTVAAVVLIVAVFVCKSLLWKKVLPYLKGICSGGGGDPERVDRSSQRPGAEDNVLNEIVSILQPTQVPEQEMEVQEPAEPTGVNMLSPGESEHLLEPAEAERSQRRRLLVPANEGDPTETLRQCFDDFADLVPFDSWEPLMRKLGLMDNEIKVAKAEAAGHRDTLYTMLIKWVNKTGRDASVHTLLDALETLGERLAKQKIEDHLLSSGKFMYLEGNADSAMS

[12] = as above; settings: NB7 neuroblastoma + caspase-8, without TRAIL, NB7 Caspase-8, without TRAIL, mean of runs, at 10 µM
[13] = apoptosome-driven caspase-3 activation blockers – biochemical, fluorescence, DEVD-Rh110, 20 µM, confirmation (AID 504614;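 active = mean inhibition of at least 40% at 20 µM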;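 also: plate controls were DMSO wells for no effect and DEVD-CHO caspase inhibitor control wells for full effect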); settings: reconstituted apoptosome, caspase-3 DEVD-Rh110 fluorescence; at 20 µM; stronger effect = higher value
[14] = detection-step artefacts after completed caspase reaction – biochemical, fluorescence, Rh110, 20 µM, artefact control for Apaf-1 inhibitor project, confirmation (AID 504615;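 active = signal rise of 40% or more at 20 µM, treated as a fluorescence artifact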); settings: quenched caspase reaction, at 20 µM, stronger effect = higher value
[15] = fluorescence interference of Apaf-1 inhibitor hits, dose response, artefact control for Apaf-1 inhibitor project (AID 588538; call rule not given here); settings: fluorescence interference counterscreen, Apaf-1 assay format
[16] = Brca1-Bard1 BiLC signal decrease – luminescence, single concentration, counter-screen for Mdm2/MdmX interaction inhibitor project, confirmation (AID 504668; call rule not given here); settings: Brca1/Bard1 bimolecular luciferase complementation counterscreen, at 8 µM, stronger effect = higher value
[17] = HIF-2a driven luciferase blockers, single dose – luminescence, 786-0 RCC cells, confirmation (AID 651580;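 active = mean inhibition across four replicates of at least 40 percent at the single tested concentration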); settings: HIF-2a luciferase reporter luminescence, overnight, at 18.8 µM, stronger effect = higher value
[18] = HIF-1a luciferase reporter signal reduction – MiaPaCa-2 cells, single concentration, counter-screen for HIF-2a inhibitor project, confirmation (AID 651589;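 active = mean inhibition of the reporter signal across four replicates at the single tested dose of 50% or more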); settings: MiaPaCa-2 HIF-1a luciferase reporter, desferoxamine, overnight; at 18.8 µM; stronger effect = higher value
[19] = molecular target: Protein Mdm4 (Homo sapiens) + E3 ubiquitin-protein ligase Mdm2 (Homo sapiens) (UniProt O15151+Q00987); assay: human Mdm2/MdmX binding disruption – cell-based, luminescence, single concentration, set 2, confirmation (AID 504601;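 active = mean inhibition of the luminescence signal across two replicates at or above 26 percent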); settings: SaOS-2 split-luciferase Mdm2/MdmX complementation, at 8 µM, stronger effect = higher value
Sequence of Protein Mdm4 (Homo sapiens) + E3 ubiquitin-protein ligase Mdm2 (Homo sapiens) (O15151 whole entry, looked up): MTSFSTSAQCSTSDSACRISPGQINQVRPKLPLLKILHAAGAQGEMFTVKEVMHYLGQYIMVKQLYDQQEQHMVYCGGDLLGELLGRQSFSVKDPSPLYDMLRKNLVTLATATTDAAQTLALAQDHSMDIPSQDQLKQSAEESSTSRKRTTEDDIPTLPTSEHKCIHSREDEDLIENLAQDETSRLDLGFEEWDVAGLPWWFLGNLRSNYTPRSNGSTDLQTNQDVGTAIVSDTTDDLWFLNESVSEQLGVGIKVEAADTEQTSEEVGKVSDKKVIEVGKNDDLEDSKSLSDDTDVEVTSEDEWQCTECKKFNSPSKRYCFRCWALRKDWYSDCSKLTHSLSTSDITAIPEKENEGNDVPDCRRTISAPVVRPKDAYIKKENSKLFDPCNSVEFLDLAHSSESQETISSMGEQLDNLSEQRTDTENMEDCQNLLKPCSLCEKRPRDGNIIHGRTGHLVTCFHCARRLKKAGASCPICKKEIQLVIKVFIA
Sequence of Protein Mdm4 (Homo sapiens) + E3 ubiquitin-protein ligase Mdm2 (Homo sapiens) (Q00987 whole entry, looked up): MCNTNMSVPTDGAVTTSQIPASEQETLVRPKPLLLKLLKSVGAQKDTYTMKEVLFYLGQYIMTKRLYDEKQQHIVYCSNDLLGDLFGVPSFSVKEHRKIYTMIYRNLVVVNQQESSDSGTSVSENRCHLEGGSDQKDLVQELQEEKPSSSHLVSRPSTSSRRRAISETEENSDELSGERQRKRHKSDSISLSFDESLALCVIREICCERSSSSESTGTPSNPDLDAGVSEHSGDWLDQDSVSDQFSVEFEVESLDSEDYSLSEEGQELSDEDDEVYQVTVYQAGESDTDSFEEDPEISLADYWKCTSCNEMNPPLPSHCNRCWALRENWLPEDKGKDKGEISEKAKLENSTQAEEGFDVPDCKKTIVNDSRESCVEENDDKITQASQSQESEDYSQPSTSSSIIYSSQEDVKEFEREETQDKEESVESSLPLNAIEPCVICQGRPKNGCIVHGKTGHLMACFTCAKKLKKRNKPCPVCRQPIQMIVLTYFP

SMILES: Cc1ccc2nc(-c3ccc(Br)cc3)cn2c1
- inhibition [1]: 7.3% (inactive)
- inhibition [2]: 34.4% (inactive)
- inhibition [3]: 70% (active)
- inhibition [4]: 51.5% (active)
- inhibition [5]: -8.6% (inactive)
- inhibition [6]: 49.5% (active)
- inhibition [7]: 101%
- inhibition [8]: 88.9%
- inhibition [9]: 93.6%
- inhibition [10]: 85.5%

SMILES: CC(=O)Nc1cccc(C(=O)OCC(=O)c2ccc3c(c2)OCO3)c1
- inhibition [1]: 84.2% (active)
- inhibition [2]: 83.1% (active)
- inhibition [3]: 51.3% (active)
- inhibition [4]: 85.2% (active)
- inhibition [5]: 80.8% (active)
- activity [11]: 70.3%
- activity [12]: 60.6%

SMILES: c1c2c(cc3sc(N4CCCCC4)nc13)OCCO2
- inhibition [1]: 97% (active)
- inhibition [2]: 98.6% (active)
- inhibition [3]: 103% (active)
- inhibition [4]: 97.5% (active)
- inhibition [5]: 52.1% (active)
- inhibition [6]: 37.5% (inactive)

SMILES: O=C(Nc1ccccc1)c1ccc2c(c1)OCCCO2
- inhibition [1]: 78.5% (active)
- inhibition [2]: 77.7% (active)
- inhibition [3]: 94.2% (active)
- inhibition [4]: 90% (active)
- inhibition [5]: 81.9% (active)
- activity [11]: 79.9%
- activity [12]: 79.9%

SMILES: O=C(Nc1ccc(Cl)cn1)c1ccc2c(c1)OCCO2
- inhibition [1]: -5.1% (inactive)
- inhibition [2]: 71.4% (active)
- inhibition [3]: 92.9% (active)
- inhibition [4]: 82.8% (active)
- inhibition [5]: 76.4% (active)
- activity [11]: 67.6%
- activity [12]: 71.8%

SMILES: O=C(/C=C/c1ccc2c(c1)OCCO2)c1ccc(O)cc1
- inhibition [1]: 68.6% (active)
- inhibition [2]: 59% (active)
- inhibition [3]: 72.1% (active)
- inhibition [4]: 54.3% (active)
- inhibition [5]: 86.9% (active)
- activity [11]: 41%
- activity [12]: 45.6%

SMILES: CCN1C(=O)c2cccc3c(N)ccc1c23
- inhibition [1]: 22% (inactive)
- inhibition [2]: 41.5% (inactive)
- inhibition [3]: 15.6% (inactive)
- inhibition [4]: 2.1% (inactive)
- inhibition [5]: -6.4% (inactive)
- inhibition [13]: 70.1% (active)
- activation (fluorescence interference) [14]: 2.39% (inactive)
- IC50 [15]: > 100 µM (inactive)

SMILES: CCOc1ccc(-c2nnc(-c3ccco3)o2)cc1
- inhibition [1]: 5.3% (inactive)
- inhibition [2]: 72.1% (active)
- inhibition [3]: 79% (active)
- inhibition [4]: 73.8% (active)
- inhibition [5]: 15.9% (inactive)
- activity [11]: 52.5%
- activity [12]: 56.5%

SMILES: Cc1ccsc1C(=O)OCC(=O)c1cc(C)n(CC2CCCO2)c1C (configuration not stated)
- inhibition [1]: 35.3% (inactive)
- inhibition [2]: 97.2% (active)
- inhibition [3]: 102% (active)
- inhibition [4]: 96.7% (active)
- inhibition [5]: 58.8% (active)
- inhibition [16]: 28.9% (active)
- inhibition [6]: 80.8% (active)
- inhibition [17]: 65.9% (active)
- inhibition [18]: 80.2% (active)
- inhibition [7]: 96.8%
- inhibition [8]: 92.7%
- activity [11]: 74.5%
- activity [12]: 68.1%

SMILES: O=C1[C@H]2[C@@H](c3ccc(F)cc3)N3C(=O)N(c4ccc(C(F)(F)F)cc4)C(=O)[C@@]3(Cc3ccccc3)[C@H]2C(=O)N1C1CCCCC1
- inhibition [19]: 101% (active)

SMILES: CCOC(=O)c1ccc(Nc2cc3ccccc3c(=O)[nH]2)cc1
- inhibition [1]: 28.7% (inactive)
- inhibition [2]: 63.5% (active)
- inhibition [3]: 31.6% (inactive)
- inhibition [4]: 9.8% (inactive)
- inhibition [5]: -2.7% (inactive)
- inhibition [13]: 62.4% (active)
- activation (fluorescence interference) [14]: 11.7% (inactive)
- IC50 [15]: > 100 µM (inactive)

SMILES: CC(=O)N(C1=C(Cl)C(=O)c2ccccc2C1=O)c1ccc(C(=O)O)cc1
- inhibition [1]: 81.7% (active)
- inhibition [2]: 91% (active)
- inhibition [3]: 55.3% (active)
- inhibition [4]: 6.3% (inactive)
- inhibition [5]: 4% (inactive)
- inhibition [13]: 95% (active)
- activation (fluorescence interference) [14]: 9.87% (inactive)
- IC50 [15]: > 100 µM (inactive)

SMILES: COc1cccc(NC(=O)[C@H](Cc2c[nH]c3ccccc23)NC(=O)[C@@H]2Cc3ccccc3CN2)c1
- inhibition [19]: 98.2% (active)

SMILES: COc1cccc(C(=O)Nc2ccc(N3CCCC3)cc2)c1
- inhibition [1]: 95% (active)
- inhibition [2]: 99.7% (active)
- inhibition [3]: 104% (active)
- inhibition [4]: 99.5% (active)
- inhibition [5]: 86.3% (active)
- activity [11]: 46.8%
- activity [12]: 54%

SMILES: COc1ccc(-c2cc3ccc(OCc4nn[nH]n4)cc3oc2=O)cc1
- inhibition [1]: 64% (active)
- inhibition [2]: 63.1% (active)
- inhibition [3]: 87.3% (active)
- inhibition [4]: 66.2% (active)
- inhibition [5]: 70.6% (active)
- activity [11]: 58.8%
- activity [12]: 56.2%

SMILES: CC(C)n1cnc2c(NCc3ccccc3)cc(OCC3CCN(C)CC3)cc21
- inhibition [1]: 57.7% (active)
- inhibition [2]: 75.3% (active)
- inhibition [3]: 35.5% (inactive)
- inhibition [4]: 6.2% (inactive)
- inhibition [5]: -4.2% (inactive)
- inhibition [13]: 78.1% (active)
- activation (fluorescence interference) [14]: -0.65% (inactive)
- IC50 [15]: > 100 µM (inactive)

Source: PubChem BioAssay
